A number with no mark means an inactive call. No rule for the calls is given here.
Each compound was assayed against fMet-Leu-Phe receptor (Homo sapiens) (UniProt P21462) (assay: FPR1 fluorescent ligand binding inhibitors, SAR follow-up, selectivity assay for FPRL1 ligand SAR project, cell-based, single concentration (AID 763)). Settings: FPR1-expressing cells, hits give high values; at 5.4 µM unless noted.
Sequence of fMet-Leu-Phe receptor (Homo sapiens) (P21462 whole entry, looked up): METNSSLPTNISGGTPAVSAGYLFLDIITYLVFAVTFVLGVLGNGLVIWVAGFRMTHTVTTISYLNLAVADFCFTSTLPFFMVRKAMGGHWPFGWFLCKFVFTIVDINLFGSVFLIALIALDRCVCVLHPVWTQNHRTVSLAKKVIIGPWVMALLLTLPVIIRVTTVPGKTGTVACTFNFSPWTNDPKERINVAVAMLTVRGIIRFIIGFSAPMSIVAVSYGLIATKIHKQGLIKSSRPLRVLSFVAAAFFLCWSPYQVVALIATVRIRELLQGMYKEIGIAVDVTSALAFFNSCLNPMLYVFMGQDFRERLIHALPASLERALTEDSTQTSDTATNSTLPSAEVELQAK
Compound COc1ccc(-c2cc(C(F)(F)F)nc(N3CCN(Cc4ccccc4)CC3)n2)cc1 has an inhibition of -2.6% [at 5.2 µM]. Work on CCC(=O)Nc1cccc(-c2cn3cccnc3n2)c1 yielded an inhibition of -0.2% [at 8.3 µM]. COc1ccc(-c2cn3cccnc3n2)cc1NC(=O)c1ccc(Br)o1 was tested, and the inhibition was 0.9%. Work on COc1ccc(-c2cn3cccnc3n2)cc1NC(=O)c1ccccc1Cl yielded an inhibition of -3.1% [at 5.9 µM]. CCCC(=O)Nc1cccc(-c2cn3cccnc3n2)c1 was tested, and the inhibition was -1.6% [at 7.9 µM]. With N#Cc1cc(-c2ccccc2)nc(N2CCN(c3ccccc3)CC2)n1 the inhibition was -6% [at 6.5 µM]. Compound CCOC(=O)N1CCN(c2nc(-c3ccccc3OC)cc(C(F)(F)F)n2)CC1 has an inhibition of 1%. With Clc1ccc2nc(N3CCN(c4ccccc4)CC3)nc(-c3ccccc3)c2c1 the inhibition was 1.7% [at 5.5 µM]. In the case of COc1ccc(-c2cn3cccnc3n2)cc1NC(=O)CCCc1ccccc1, the inhibition is reported as -0.5% [at 5.8 µM]. O=C(N1CCN(c2nc(-c3ccccc3)c3ccccc3n2)CC1)C(F)(F)F was tested, and the inhibition was 5.9% [at 5.8 µM]. For O=C(O)CCC(=O)N1CCN(c2nc(-c3ccccc3Cl)c3cc(Br)ccc3n2)CC1, the inhibition was 2.5% [at 4.4 µM]. CC(C)(C)OC(=O)N1CCN(c2nc(-c3ccccc3)c3cc([N+](=O)[O-])ccc3n2)CC1 was tested, and the inhibition was -8.4% [at 5.1 µM]. CC1(C)CC(=O)c2cnc(N3CCN(Cc4ccc5c(c4)OCO5)CC3)nc2C1 showed an inhibition of 11.3% [at 5.6 µM]. COc1ccc(-c2cc(C(F)(F)F)nc(N3CCN(C(c4ccccc4)c4ccccc4)CC3)n2)cc1OC was tested, and the inhibition was -2.6% [at 4.2 µM]. In the case of CC1CCc2nc(N3CCN(Cc4ccccc4)CC3)nc(C(F)(F)F)c2C1 (stereo not drawn), the inhibition is reported as 4.7% [at 5.7 µM]. CCOC(=O)N1CCN(c2nc(-c3ccc(OC)c(OC)c3)cc(C(F)(F)F)n2)CC1 was tested, and the inhibition was 4.1% [at 5.1 µM]. In the case of COc1ccc(-c2cc(C(F)(F)F)nc(N3CCN(C)CC3)n2)cc1, the inhibition is reported as 2.1% [at 6.3 µM]. For FC(F)(F)c1cc(-c2ccccc2)nc(N2CCN(c3ccccc3)CC2)n1, the inhibition was 2.9% [at 5.8 µM]. COc1ccc(-c2cn3cccnc3n2)cc1NC(=O)c1ccc(OC)c(OC)c1 gave an inhibition of -5.3% [at 5.5 µM]. COc1ccc(-c2cn3cccnc3n2)cc1NC(=O)C(C)C gave an inhibition of -8.8% [at 7.2 µM]. Compound COc1ccc(-c2cc(C(F)(F)F)nc(N3CCN(Cc4ccccc4)CC3)n2)cc1OC has an inhibition of 4.7% [at 4.9 µM]. With COc1ccc(-c2cn3cccnc3n2)cc1NC(=O)C(C)Oc1ccccc1 (stereo not drawn) the inhibition was 3.7% [at 5.7 µM]. With CCOC(=O)N1CCN(c2nc(-c3ccccc3)c3ccccc3n2)CC1 the inhibition was 3.6% [at 6.1 µM]. In the case of COc1ccc(-c2cn3cccnc3n2)cc1NC(=O)c1ccc(Cl)cc1, the inhibition is reported as -0.5% [at 5.9 µM]. With O=C(O)CCCC(=O)N1CCN(c2nc(-c3ccccc3)c3ccccc3n2)CC1 the inhibition was -2.1% [at 5.5 µM]. COc1ccc(-c2cn3cccnc3n2)cc1NC(=O)C(C)(C)C was tested, and the inhibition was 1.9% [at 6.9 µM]. COc1ccc(-c2cn3cccnc3n2)cc1NC(=O)Cc1ccccc1 gave an inhibition of -1.4% [at 6.2 µM]. O=C(O)CCC(=O)N1CCN(c2nc(-c3ccccc3)c3cc([N+](=O)[O-])ccc3n2)CC1 was tested, and the inhibition was -0.6% [at 5.1 µM]. COc1ccc(-c2cn3cccnc3n2)cc1NC(=O)c1c(-c2ccccc2Cl)noc1C gave an inhibition of 2.7% [at 4.8 µM]. For CCCCN1CCN(c2nc(-c3ccccc3)c3cc(C)ccc3n2)CC1, the inhibition was -1.5% [at 5.6 µM]. Compound COc1ccc(-c2cn3cccnc3n2)cc1NC(=O)c1ccc(C(C)(C)C)cc1 has an inhibition of 5.7% [at 5.6 µM]. COc1ccc(-c2cn3cccnc3n2)cc1NC(=O)Cc1ccc(Cl)cc1 was tested, and the inhibition was 8% [at 5.7 µM]. In the case of CCCC(=O)Nc1cc(-c2cn3cccnc3n2)ccc1OC, the inhibition is reported as 0.5% [at 7.2 µM].
